Not all results are given here.
aSyn UTR act: Activators via SNCA 5'UTR binding, MLPCN | alpha-synuclein 5'UTR reporter, activators screen | activity score, % (tested at 7.5 µM), hits read low | 300,000 tested, 7.1% active; in the data active = activity score below about -60%
An asterisk follows results filed as active.

SMILES | aSyn UTR act
CCC(=O)N(CC)c1nc(-c2ccc(OC)cc2)cs1 | -161*
O=C1c2ccccc2C(=O)N1CCc1c[nH]c2ccccc12 | -172*
O=C(Nc1ccc(Cl)c(S(=O)(=O)N2CCOCC2)c1)c1ccc2c(c1)OCCO2 | -65*
COc1cccc(NC(=O)Nc2cccs2)c1 | -80*
CC(C)CN(C(=O)c1ccc(=O)n(C)n1)c1nc2ccccc2s1 | -109*
COc1cccc(NC(=O)NC2(C(F)(F)F)Oc3ccccc3O2)c1 | -77*
CCSc1nnc(NC(=O)C2Cc3ccccc3CN2S(=O)(=O)CC)s1 (stereo not given) | -88*
COc1ccccc1NC(=O)Nc1ccc2c(c1)nnn2C | -96*
COc1ccc(CC(=O)Nc2ccc(-c3cn4ccccc4n3)cc2)cc1OC | -86*
O=C(Nc1ccccc1C(=O)N/N=C/c1ccncc1)c1ccccc1 | -140*
CCNC(=O)C(=O)Nc1ccc(OC)c(Cl)c1 | -83*
Cc1ccc(C(=O)NC2CCCCCC2)cc1S(=O)(=O)N1CCOCC1 | -70*
Cc1sc(NC(=O)c2ccccc2F)c(CN2CCCCC2)c1C | -124*
CSc1cccc(NC(=O)Nc2ccc(Cl)cc2)c1 | -97*
Fc1ccc2nc(Nc3nc4c(F)cccc4s3)sc2c1 | -235*
CN(C(=O)COC(=O)c1ccc(Cl)cc1N)C1CCCCC1 | -82*
COC(=O)c1sccc1-c1ccc(C(=O)Nc2cccc(Cl)c2)o1 | -125*
Oc1ccccc1/C=C/c1noc(-c2ccccc2O)n1 | -218*
COc1ccc(COC(=O)N/N=C/c2cccs2)cc1 | -66*
Cc1ccc(N=Nc2c(N)n(-c3ccccc3)[nH]c2=O)cc1 | -154*
CCOC(=O)c1sc(NC(=O)CSc2nc3c(cc2C#N)CCCCC3)c(C#N)c1C | -143*
CCCn1nnc(NC(=O)c2ccc3ccccc3c2)n1 | -185*
COc1ccc(/C=N/Nc2ccccn2)cc1O | -145*
Cc1ccc(-n2[nH]c(=O)c(-c3ccccn3)c2C)cc1 | 97
CCOc1ccc(C(=O)CSc2nnc3ccccn23)cc1 | -154*
SMILES | aSyn UTR act
CCCCNC(=O)C1CCN(Cc2ccc(OCc3ccccc3)c(OC)c2)CC1 | -115*
COc1ccc(C(=O)/C=C/Nc2cccc(O)c2)cc1 | -94*
O=C(Nc1ccc(NC(=O)c2cccs2)cn1)c1ccccc1 | -134*
CCCOC(=O)Nc1nc2ccccc2o1 | -99*
CCCOc1ccc(OCCSc2ncccn2)cc1 | -167*
CC(/C=N/Nc1nnc(C)c(=O)[nH]1)=C\c1ccccc1 | -97*
COc1ccccc1/C=C/C=N/NC(=O)c1ccco1 | -112*
Cc1ccc(C2CC(c3ccccc3)=NN2c2ccccc2)o1 (stereo not given) | -232*
O=[N+]([O-])c1ccccc1OCCCn1cnc2ccccc21 | -100*
CCCc1cc(C(=O)Nc2cc(Br)ccc2O)no1 | -145*
CC(=O)Oc1oc(-c2ccccc2)nc1/C=N/c1ccccn1 | -72*
CCOC(=O)Nc1ccc(NC(=O)c2ccccc2F)cc1 | -149*
C(=N\NC1=Nc2cccc3cccc1c23)/c1cccnc1 | -258*
CCc1ccc(NC(=O)CSc2nncn2-c2cccnc2)cc1 | -119*
C/C(=N\N1CCN(Cc2ccccc2)CC1)c1ccco1 | -80*
Cc1cc(C(=O)N2CCN(c3cccc(Cl)c3)CC2)c(C)o1 | -137*
CC1C(O)=C(c2nc3ccccc3[nH]2)C(=N)N1c1ccccc1 (stereo not given) | -131*
COc1ccc(C(=O)NN/C(=N/S(=O)(=O)c2ccc(C)cc2)c2ccccc2)cc1 | -81*
COC(=O)c1ccc2nc(-c3ccc4c(c3)OCO4)cn2c1 | 95
Cc1ccc(/C=C/C(=O)NCc2cccs2)c(C)c1 | -132*
CC1=NN(c2ccccc2)C(=O)/C1=C\C=C\c1ccccc1 | -127*
CCc1ccc(Nc2nc(C)cc(C)n2)cc1 | -179*
COc1ccc(C(=O)Nc2cccc(C(=O)N/N=C/c3ccc(OC)cc3OC)c2)cc1 | 83
O=[N+]([O-])c1ccc2oc(-c3ccccc3)nc2c1 | -236*
O=C(Cc1ccc(-c2ccccc2)cc1)NCc1ccccc1 | 104
SMILES | aSyn UTR act
CC(C)Sc1ccc(C(=O)Nc2ccc(F)cc2F)cn1 | -140*
O=c1c2c(nc3cc(-c4ccccc4)[nH]n13)CCS2 | -99*
COc1cc2ccccc2cc1C(=O)Nc1ccc(CN2CCOCC2)cc1 | -112*
Clc1cccc(Nc2ncnc3c2cnn3-c2ccccc2)c1 | -86*
COCc1cc(=O)n2[nH]c(-c3ccc(C)cc3)cc2n1 | -128*
CC(C)n1nnnc1SCC(=O)Nc1ccc2c(c1)OCCO2 | -109*
CCNS(=O)(=O)c1ccc(NC(=O)Nc2ccccc2OC)cc1 | -79*
Nc1ccc(S(=O)(=O)Nc2nccc(/C=C/c3ccc(Cl)cc3Cl)n2)cc1 | -67*
Cc1ccc(-c2nc3ccccc3[nH]2)s1 | -80*
O=C(O)c1cnn(-c2nc(-c3ccc(Cl)cc3)cs2)c1C(F)(F)F | -92*
COc1cccc(-c2noc(-c3cccs3)n2)c1 | -75*
CCOc1ccc(NC(=S)NC(=O)/C=C/c2ccco2)cc1 | -91*
Clc1ccccc1/C=N/Nc1cc(N2CCOCC2)ncn1 | -151*
CC1CC(=O)c2c(cc3c(-c4c(O)cc(O)c5c(O)c6c(cc45)OC(C)CC6=O)c(O)cc(O)c3c2O)O1 (stereo not given) | 70
O=C(NCC1OCCc2ccccc21)c1ccc(NC(=O)c2ccc(Cl)cc2)cc1 (stereo not given) | 79
O=C(/C=C\Nc1ccc2c(c1)OCO2)c1ccccn1 | 118
Cc1ccc(/C=N/NC(=O)c2n[nH]c3c2CCCC3)cc1 | 77
CCOC(=O)N1CCC(=NNc2nc3ccccc3s2)CC1 | -112*
Cc1ccccc1N=CC1=C(O)c2ccccc2C1=O | -138*
Cc1nc(N)nc(N)c1/C=C/C(C)(C)c1ccc(Cl)cc1 | 125
CCc1c(C(=O)NC2CCCc3ccccc32)[nH]c(C)c1C(C)=O (stereo not given) | 64
CCC(NC(=O)c1cc(COc2ccc(Cl)cc2OC)on1)c1ccncc1 (stereo not given) | -121*
CCc1ccc(C(=O)N/N=C/c2cccc3ccccc23)nc1 | -125*
Cc1ccc(NC(=O)Cn2nnc3ccccc32)cc1 | -176*
COc1cccc(/C=N/NC(=O)c2ccc(N3CCCC3=O)cc2)c1 | -112*
SMILES | aSyn UTR act
Cc1nc(N)sc1C(=O)N/N=C/c1ccccc1[N+](=O)[O-] | -133*
O=C(c1ccccc1)c1cccc(NC(=O)c2ccco2)c1 | -120*
O=C(Nc1ccon1)c1ccc2c(c1)OCO2 | -76*
Cc1ccc(SCc2nc(-c3ccccn3)no2)cc1 | -106*
O=C(Nc1ccc(NC(=O)C2CCCCC2)nc1)c1cccs1 | -124*
CCOc1ccc(Nc2oc(-c3ccc(Cl)cc3)nc2C#N)cc1 | -139*
O=c1oc2ccccc2nc1/C=C(O)/C=C/c1ccc(F)cc1 | -88*
COc1cc2c(cc1NC(=O)Cc1ccc(C)cc1)oc1ccccc12 | -130*
CSc1nc(N(C)NC(=O)c2ccc(Cl)cc2)c2ccccc2n1 | 93
O=C(Nc1ccc(-c2cn3ccccc3n2)cc1)c1ccco1 | -209*
Cc1ccc(NC(=O)O/N=C/c2ccc(F)cc2)cc1 | -131*
CCOc1ccc(N(CC(=O)NCc2ccccc2OC)S(C)(=O)=O)cc1 | -90*
Cc1cccc2nc(=S)n(C(=O)c3ccco3)n12 | -221*
CCCCC(=O)N1CCCC(c2nc(-c3cccc(OC)c3)no2)C1 (stereo not given) | -141*
CN(C)c1ccc(N/C=C/C(=O)c2ccco2)cc1 | -105*
Cc1occc1-c1nc(-c2ccncc2)no1 | -77*
O=C(NC(C(=O)c1ccccc1)n1ccc(=O)[nH]c1=O)c1ccccc1 (stereo not given) | -208*

Screening results deposited in PubChem by Broad Institute.
